Experimental data: PubChem BioAssay
Values without a mark were called inactive. Active and inactive are the calls of the source.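 How the source made its calls, unless noted: active means mean inhibition above 46.68%, the untreated control wells mean plus 3 SD; inactive means the rest.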

Experiments:
[1] = target: Nuclear receptor coactivator 3 (Homo sapiens) (UniProt Q9Y6Q9); experiment: SRC3 coactivator transcriptional activity inhibitors, confirmation, cell-based, luminescence, quadruplicate (AID 588792;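 active means mean inhibition over 43.08%, the solvent-only control mean plus 3 SD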;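 further: 0% = DMSO treated cells and 100% = gossypol at 36 µM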); settings: HEK293 GAL4-SRC3 luciferase reporter, at 3.6 µM, hits give high values
Nuclear receptor coactivator 3 (Homo sapiens), sequence (Q9Y6Q9 whole entry, looked up, the tested form may be a part): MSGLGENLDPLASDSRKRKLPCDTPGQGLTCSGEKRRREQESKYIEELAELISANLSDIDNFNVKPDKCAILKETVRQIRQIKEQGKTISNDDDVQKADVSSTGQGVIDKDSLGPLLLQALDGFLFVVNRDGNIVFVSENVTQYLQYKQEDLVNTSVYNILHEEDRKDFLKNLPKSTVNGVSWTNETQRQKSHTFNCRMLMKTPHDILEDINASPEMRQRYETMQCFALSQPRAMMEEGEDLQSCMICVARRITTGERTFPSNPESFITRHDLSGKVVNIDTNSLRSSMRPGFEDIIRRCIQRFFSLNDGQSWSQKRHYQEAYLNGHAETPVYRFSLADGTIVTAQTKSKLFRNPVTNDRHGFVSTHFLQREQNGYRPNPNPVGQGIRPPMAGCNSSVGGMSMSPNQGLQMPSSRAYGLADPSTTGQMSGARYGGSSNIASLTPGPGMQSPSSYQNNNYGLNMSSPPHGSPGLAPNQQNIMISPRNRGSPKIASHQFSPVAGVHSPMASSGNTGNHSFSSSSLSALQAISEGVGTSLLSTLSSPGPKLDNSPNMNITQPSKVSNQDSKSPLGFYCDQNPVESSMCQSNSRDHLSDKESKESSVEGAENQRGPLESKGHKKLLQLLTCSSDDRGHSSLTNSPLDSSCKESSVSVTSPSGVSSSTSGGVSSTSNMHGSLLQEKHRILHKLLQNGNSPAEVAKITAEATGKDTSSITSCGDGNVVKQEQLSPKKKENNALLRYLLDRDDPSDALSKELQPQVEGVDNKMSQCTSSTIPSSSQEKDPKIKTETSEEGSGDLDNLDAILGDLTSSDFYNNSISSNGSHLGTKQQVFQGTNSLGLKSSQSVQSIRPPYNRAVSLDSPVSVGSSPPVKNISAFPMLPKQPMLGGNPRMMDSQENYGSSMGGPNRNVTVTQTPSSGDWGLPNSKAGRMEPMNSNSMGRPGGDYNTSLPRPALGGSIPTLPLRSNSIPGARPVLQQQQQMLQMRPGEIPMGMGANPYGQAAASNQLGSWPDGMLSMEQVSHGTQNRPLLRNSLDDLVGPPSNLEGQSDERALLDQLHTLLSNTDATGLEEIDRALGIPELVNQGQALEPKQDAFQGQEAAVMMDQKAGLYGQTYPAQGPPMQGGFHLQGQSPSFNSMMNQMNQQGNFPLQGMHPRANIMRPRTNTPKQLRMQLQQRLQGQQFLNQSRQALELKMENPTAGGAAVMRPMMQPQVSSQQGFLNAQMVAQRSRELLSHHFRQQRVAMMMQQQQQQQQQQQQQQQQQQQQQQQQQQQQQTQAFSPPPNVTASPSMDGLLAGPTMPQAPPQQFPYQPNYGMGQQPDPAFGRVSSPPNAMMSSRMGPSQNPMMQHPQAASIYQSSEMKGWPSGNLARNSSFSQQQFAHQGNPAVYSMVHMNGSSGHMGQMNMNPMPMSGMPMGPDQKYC

[2] = tested on: transactivating tegument protein VP16 (Human herpesvirus 1), Gal4-VP16 luciferase reporter; experiment: VP16 transactivation inhibitors, counter-screen for SRC3 inhibitor project, cell-based, luminescence, high throughput (AID 588794; in the data active means inhibition above about 30%); settings: mammalian cells, VP16-driven luciferase reporter luminescence; at 3.6 µM; hits give high values
[3] = target: Nuclear receptor coactivator 1 (Homo sapiens) (UniProt Q15788); experiment: SRC1 coactivator transcriptional activity inhibitors, confirmation, cell-based, luminescence, quadruplicate (AID 588820); settings: HEK293 GAL4-SRC1 luciferase reporter, at 3.6 µM, hits give high values;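 further: 0% = DMSO wells and 100% = gossypol 36 µM treated wells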
Nuclear receptor coactivator 1 (Homo sapiens), sequence (Q15788 whole entry, looked up, the tested form may be a part): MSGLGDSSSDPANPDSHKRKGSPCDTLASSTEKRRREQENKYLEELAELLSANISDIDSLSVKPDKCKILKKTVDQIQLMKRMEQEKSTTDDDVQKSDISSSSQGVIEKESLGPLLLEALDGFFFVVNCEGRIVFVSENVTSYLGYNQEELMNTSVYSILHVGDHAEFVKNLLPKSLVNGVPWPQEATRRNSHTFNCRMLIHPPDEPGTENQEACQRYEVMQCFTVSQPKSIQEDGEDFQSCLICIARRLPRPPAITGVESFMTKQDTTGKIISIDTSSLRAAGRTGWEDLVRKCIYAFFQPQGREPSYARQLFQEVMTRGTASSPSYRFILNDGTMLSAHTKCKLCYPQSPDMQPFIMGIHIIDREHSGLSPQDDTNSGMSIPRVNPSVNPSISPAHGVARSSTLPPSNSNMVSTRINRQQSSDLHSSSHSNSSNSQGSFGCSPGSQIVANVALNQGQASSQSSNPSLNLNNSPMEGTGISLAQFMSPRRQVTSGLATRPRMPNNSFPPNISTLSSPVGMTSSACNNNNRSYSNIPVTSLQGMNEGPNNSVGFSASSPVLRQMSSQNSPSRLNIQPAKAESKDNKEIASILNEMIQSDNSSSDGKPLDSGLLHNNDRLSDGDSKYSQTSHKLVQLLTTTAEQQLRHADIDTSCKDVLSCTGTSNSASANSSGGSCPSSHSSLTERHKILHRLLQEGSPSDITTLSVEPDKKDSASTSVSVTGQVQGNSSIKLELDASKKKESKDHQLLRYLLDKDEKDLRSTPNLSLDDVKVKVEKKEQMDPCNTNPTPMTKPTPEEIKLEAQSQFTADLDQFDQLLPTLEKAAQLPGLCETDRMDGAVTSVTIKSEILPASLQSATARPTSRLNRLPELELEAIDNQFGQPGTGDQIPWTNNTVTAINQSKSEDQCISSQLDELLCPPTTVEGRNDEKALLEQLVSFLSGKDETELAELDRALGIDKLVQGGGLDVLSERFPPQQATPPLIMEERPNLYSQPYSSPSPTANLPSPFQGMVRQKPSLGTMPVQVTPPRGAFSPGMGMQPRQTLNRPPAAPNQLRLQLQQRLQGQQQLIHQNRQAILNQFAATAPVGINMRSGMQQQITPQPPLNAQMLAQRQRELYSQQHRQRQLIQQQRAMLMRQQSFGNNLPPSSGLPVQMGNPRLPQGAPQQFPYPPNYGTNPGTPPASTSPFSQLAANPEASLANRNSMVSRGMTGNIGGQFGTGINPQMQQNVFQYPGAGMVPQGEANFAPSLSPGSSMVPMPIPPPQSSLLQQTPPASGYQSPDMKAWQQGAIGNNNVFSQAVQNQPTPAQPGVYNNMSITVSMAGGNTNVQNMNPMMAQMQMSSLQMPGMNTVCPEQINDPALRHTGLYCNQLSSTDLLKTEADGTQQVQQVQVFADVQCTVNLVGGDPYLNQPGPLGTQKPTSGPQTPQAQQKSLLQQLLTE

[4] = VP16 transactivation inhibitors, counter-screen for SRC1 inhibitor project, cell-based, luminescence, high throughput (AID 588824; in the data active means inhibition above about 25%); settings: cell-based VP16 transactivation luciferase luminescence; at 3.6 µM; hits give high values
[5] = StAR promoter reporter inhibitors, counter-screen for LRH-1 inverse agonist project, cell-based, luminescence, high throughput (AID 651611; in the data active means inhibition above about 28%); settings: StAR promoter luciferase reporter counterscreen, at 3.6 µM, hits give high values
[6] = target: Nuclear receptor subfamily 5 group A member 2 (Homo sapiens) (UniProt O00482); experiment: LRH-1 (NR5A2) inverse agonists, retest, confirmation, cell-based, luminescence (AID 651613; in the data active means inhibition above about 42%;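 further: HEK293T cells co-transfected with LRH-1 and StAR promoter luciferase reporter; 0% = vehicle wells and 100% = parental cells lacking receptor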); settings: cell-based LRH-1 luciferase reporter, inverse agonism; at 3.6 µM; hits give high values
Nuclear receptor subfamily 5 group A member 2 (Homo sapiens), sequence (O00482 whole entry, looked up): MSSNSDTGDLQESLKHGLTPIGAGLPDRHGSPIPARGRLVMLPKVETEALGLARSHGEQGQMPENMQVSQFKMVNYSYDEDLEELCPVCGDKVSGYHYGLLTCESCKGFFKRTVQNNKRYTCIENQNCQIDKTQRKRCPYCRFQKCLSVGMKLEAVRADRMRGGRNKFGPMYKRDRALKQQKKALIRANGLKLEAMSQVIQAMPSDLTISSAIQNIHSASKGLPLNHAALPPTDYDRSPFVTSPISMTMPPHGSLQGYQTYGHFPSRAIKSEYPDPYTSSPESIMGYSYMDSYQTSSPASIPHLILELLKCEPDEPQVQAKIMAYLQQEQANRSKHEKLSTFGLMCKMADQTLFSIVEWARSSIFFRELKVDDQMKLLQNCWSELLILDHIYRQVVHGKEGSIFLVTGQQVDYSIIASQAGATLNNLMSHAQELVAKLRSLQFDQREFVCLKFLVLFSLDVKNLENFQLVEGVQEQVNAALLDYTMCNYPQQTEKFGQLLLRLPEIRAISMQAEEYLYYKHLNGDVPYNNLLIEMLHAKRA

[7] = target: Steroidogenic factor 1 (Homo sapiens) (UniProt Q13285); experiment: SF1 (NR5A1) inverse agonists, counter-screen for LRH-1 inverse agonist project, cell-based, luminescence, high throughput (AID 651614; in the data active means inhibition above about 44%;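 further: cells cotransfected with StAR promoter reporter and SF1 expression vector; 0% = vehicle on cells with receptor and 100% = vehicle on cells lacking receptor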); settings: cell-based SF1 luciferase reporter, at 3.6 µM, hits give high values
Steroidogenic factor 1 (Homo sapiens), sequence (Q13285 whole entry, looked up, the tested form may be a part): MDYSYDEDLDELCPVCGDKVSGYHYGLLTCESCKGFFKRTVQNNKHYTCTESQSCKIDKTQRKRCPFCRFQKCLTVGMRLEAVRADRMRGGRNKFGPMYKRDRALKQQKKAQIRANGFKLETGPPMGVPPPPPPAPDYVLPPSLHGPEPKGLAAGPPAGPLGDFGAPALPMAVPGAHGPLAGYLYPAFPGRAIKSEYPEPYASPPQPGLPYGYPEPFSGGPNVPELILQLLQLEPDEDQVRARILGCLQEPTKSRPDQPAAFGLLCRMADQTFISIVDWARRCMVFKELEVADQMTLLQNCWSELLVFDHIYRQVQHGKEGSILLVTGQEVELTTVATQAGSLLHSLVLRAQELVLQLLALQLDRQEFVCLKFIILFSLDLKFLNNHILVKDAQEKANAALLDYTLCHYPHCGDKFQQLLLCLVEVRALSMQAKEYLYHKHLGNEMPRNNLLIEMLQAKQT

[8] = VP16 transactivation reporter inhibitors, counter-screen for LRH-1 inverse agonist project, cell-based, luminescence, high throughput (AID 651615; in the data active means inhibition above about 33%); settings: Gal4-VP16 luciferase reporter cells, at 3.6 µM, hits give high values

**Q.** What does the source list for O=c1[nH]c2ccccc2n1C1CCN(C(c2cccc3ccccc23)c2nnnn2-c2ccc3c(c2)OCCO3)CC1 (stereo unspecified)?
**A.** inhibition [1]: 33.8%; inhibition [2]: 12.5%; inhibition [3]: -29.6%; inhibition [4]: 10.9%; inhibition [5]: 57.5% (active); inhibition [6]: 27.6%; inhibition [7]: 44% (active); inhibition [8]: 27.7%

**Q.** With O=c1[nH]c2ccccc2n1C1CCN(C(CCc2ccccc2)c2nnnn2Cc2ccccc2)CC1 (stereo unspecified) as the compound, how does the inhibition [1] read?
**A.** 34.6%

**Q.** And the inhibition [2]?
**A.** 40.3% (active)

**Q.** What about the inhibition [3] of the same compound?
**A.** 12%

**Q.** And the inhibition [4]?
**A.** 36.7% (active)

**Q.** With Cc1c2ccncc2c(C)c2c1[nH]c1ccccc12 as the compound, how does the inhibition [1] read?
**A.** 24%

**Q.** And the inhibition [2]?
**A.** 45.9% (active)

**Q.** And the inhibition [3]?
**A.** 25.6%

**Q.** What about the inhibition [4] of the same compound?
**A.** 42.1% (active)

**Q.** For Cc1ccccc1-[n+]1c(-c2ccccc2)cc(-c2ccccc2)cc1-c1ccccc1, which inhibition [1] is on record?
**A.** 69.8% (active)

**Q.** And the inhibition [2]?
**A.** 86% (active)

**Q.** And the inhibition [3]?
**A.** 71.6% (active)

**Q.** What about the inhibition [4] of the same compound?
**A.** 84.6% (active)

**Q.** And the inhibition [5]?
**A.** 83.2% (active)

**Q.** What about the inhibition [6] of the same compound?
**A.** 109% (active)

**Q.** What about the inhibition [7] of the same compound?
**A.** 95.3% (active)

**Q.** And the inhibition [8]?
**A.** 94.7% (active)

**Q.** With O=c1[nH]c2ccccc2n1C1CCN(C(c2cccs2)c2nnnn2Cc2ccccc2)CC1 (stereo unspecified) as the compound, how does the inhibition [1] read?
**A.** 32.3%

**Q.** And the inhibition [2]?
**A.** 36.7% (active)

**Q.** And the inhibition [3]?
**A.** 0.46%

**Q.** What about the inhibition [4] of the same compound?
**A.** 32.5% (active)

**Q.** With CC(C)(C)c1cc(C=C(C#N)C#N)cc(C(C)(C)C)c1O as the compound, how does the inhibition [1] read?
**A.** 64.3% (active)

**Q.** And the inhibition [2]?
**A.** 82.4% (active)

**Q.** And the inhibition [3]?
**A.** 0.93%

**Q.** And the inhibition [4]?
**A.** 81% (active)

**Q.** What about the inhibition [5] of the same compound?
**A.** 80.2% (active)

**Q.** What about the inhibition [6] of the same compound?
**A.** 102% (active)

**Q.** And the inhibition [7]?
**A.** 91.4% (active)

**Q.** What about the inhibition [8] of the same compound?
**A.** 88.2% (active)

**Q.** For CN1CCN(c2ncnc3ccc(Br)cc23)CC1, which inhibition [1] is on record?
**A.** 42.3%

**Q.** What about the inhibition [2] of the same compound?
**A.** 37.6% (active)

**Q.** And the inhibition [3]?
**A.** 31.2%

**Q.** What about the inhibition [4] of the same compound?
**A.** 33.4% (active)

**Q.** With COc1cc2c(cc1O)C[C@H]1NCCc3cc4c(c-2c31)OCO4 as the compound, how does the inhibition [1] read?
**A.** 32.3%

**Q.** What about the inhibition [2] of the same compound?
**A.** 33.2% (active)

**Q.** And the inhibition [3]?
**A.** 22.1%

**Q.** What about the inhibition [4] of the same compound?
**A.** 40.2% (active)

**Q.** With CSCCC(c1nnnn1Cc1ccccc1)N1CCC(n2c(=O)[nH]c3ccccc32)CC1 (stereo unspecified) as the compound, how does the inhibition [1] read?
**A.** 52.8% (active)

**Q.** What about the inhibition [2] of the same compound?
**A.** 46.3% (active)

**Q.** What about the inhibition [3] of the same compound?
**A.** 36.4%

**Q.** And the inhibition [4]?
**A.** 44.5% (active)

**Q.** Which inhibition [1] does the source give for CN(C)c1ccc(-[n+]2c(-c3ccccc3)cc(-c3ccccc3)cc2-c2ccccc2)cc1 here?
**A.** 84.6% (active)

**Q.** What about the inhibition [2] of the same compound?
**A.** 86.2% (active)

**Q.** And the inhibition [3]?
**A.** 52.3% (active)

**Q.** And the inhibition [4]?
**A.** 83.5% (active)

**Q.** What about the inhibition [5] of the same compound?
**A.** 79.2% (active)

**Q.** And the inhibition [6]?
**A.** 107% (active)

**Q.** What about the inhibition [7] of the same compound?
**A.** 91.6% (active)

**Q.** What about the inhibition [8] of the same compound?
**A.** 92% (active)
